This passage reports Potency results from PubChem BioAssay (NCATS).

Inconclusive results are not listed. Calls of active or inactive are those of the source. Calls come from the whole dose curve; as a rule, active = well fitted cell-killing curve with a large enough effect; inconclusive = small, poorly fitted or top-dose-only effect; inactive = flat fitted curve, though single readings scatter.

Test [1] can be described thus: Cell Viability - LYMP2-011 (AID 969). Note: nearly all actives have a fitted effect of over 60% in size. A digest of the protocol:
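Luminescent ATP read-out (CellTiter-Glo, 30 min RT) after 24 hr compound exposure at 37 C in human lymphoblastoid cells, 2500 cells/well. Decreasing ATP indicates cytotoxicity; AC50 from standard Hill fit.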

A short description of test [2]: Cell Viability - LYMP2-013 (AID 970). Note: nearly all actives have a fitted effect of over 55% in size. A digest of the protocol: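 CellTiter-Glo luminescence (cellular ATP) read after 30 min at RT. Cells: human lymphoblastoid line, 2500/well, 24 hr compound exposure at 37 C. Tetraoctylammonium bromide positive control; AC50 via standard Hill fit of qHTS titrations.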
Test [3] is described as follows: Cell Viability - LYMP2-015 (AID 971). Note: nearly all actives have a fitted effect of over 55% in size. Summed up: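 qHTS cytotoxicity: 2500 cells/well, 5 hr 37 C, compound 24 hr 37 C, CellTiter-Glo 30 min RT, luminescence. Loss of ATP = toxicity; AC50 via standard Hill fit.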
Test [4] in a line: Cell Viability - LYMP2-017 (AID 972). Note: nearly all actives have a fitted effect of over 55% in size. A digest of the protocol:
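Luminescent ATP read-out (CellTiter-Glo, 30 min RT) reports viable cell number. Cells: human lymphoblastoid line, 2500 per well, 5 hr preincubation, 24 hr compound exposure at 37 C. AC50 is derived from qHTS concentration-response data using the standard Hill model.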

The nature of test [5]: Cell Viability - LYMP2-019 (AID 973). Note: nearly all actives have a fitted effect of over 55% in size. A digest of the protocol:
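qHTS, 1536-well; 2500 cells/well; 5 hr pre-incubation, 24 hr compound exposure, 37 C; CellTiter-Glo added, 30 min RT; luminescence read; AC50 via standard Hill equation.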

Test [6] can be described thus: Cell Viability - LYMP2-021 (AID 974). A digest of the protocol: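 ATP luminescence (CellTiter-Glo, 30 min RT) after 24 h compound exposure at 37 C; 2500 human lymphoblastoid cells/well, 5 h settle beforehand. Cytotoxicity = concentration-dependent ATP drop, AC50 by Hill fit.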
Test [7] in a line: Cell Viability - LYMP2-023 (AID 975). Note: nearly all actives have a fitted effect of over 55% in size. A digest of the protocol:
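CellTiter-Glo luminescence after 30 min at room temperature; decrease in intracellular ATP reflects toxicity. Cells: human lymphoblastoid line, 2500/well, 24 hr compound exposure at 37 C. AC50 fitted to standard Hill equation from concentration-response.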

Test [8] can be described thus: Cell Viability - LYMP2-025 (AID 976). Summed up: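 CellTiter-Glo luminescence (cellular ATP) after 24 h compound exposure at 37 C; LYMP2-025 human lymphoblastoid cells, 2500/well, complete medium. Tetraoctylammonium bromide positive control. AC50 by Hill equation fit of qHTS concentration-response.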
Test [9] is described as follows: Cell Viability - LYMP2-002 (AID 977). A digest of the protocol: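 Human lymphoblastoid cells (2500/well) in complete medium were preincubated 5 hr at 37 C, then exposed to compounds for 24 hr at 37 C. Intracellular ATP was read by CellTiter-Glo luminescence; AC50 came from Hill-equation concentration-response fits.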
A short description of test [10]: Cell Viability - LYMP2-006 (AID 978). Note: nearly all actives have a fitted effect of over 60% in size. Summed up:
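Human lymphoblastoid cells, 2500 per well, were preincubated 5 hr at 37 C, then exposed to compounds for 24 hr at 37 C in complete medium. Viability was read as intracellular ATP by CellTiter-Glo luminescence; AC50 from Hill-equation fits of qHTS concentration-response data.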
Potency is the fitted concentration of half-maximal effect.

As for `CCOC(C)=O`, the Potency result in test [1], in test [2], in [3], in [4], in test [5] and in test [6] was “inactive” throughout. Moreover, the Potency result in [7], in test [8], in [9] and in [10] was “inactive” throughout.
With `CCCCCCCC(=O)O`, the Potency entry in test [1], in test [2], in test [3], in test [4], in test [5] and in test [6] was “inactive” in each case. Moreover, the Potency result in [7], in test [8], in [9] and in [10] was “inactive” in each case.
Regarding `Nc1ccn([C@H]2CS[C@@H](CO)O2)c(=O)n1`, the Potency result in test [1], in [2], in test [3], in [4], in test [5] and in test [6] was “inactive” each time. Also, the Potency result in [7], in test [8], in test [9] and in test [10] was “inactive” each time.
For the molecule `CC1=C2[C@@H]([C@H](C)CC[C@H]2/C=C(\C)C(=O)O)[C@H](O)C1`, the Potency result in [1], in [2], in [3], in test [4], in test [5] and in test [6] was “inactive” throughout. Besides, the Potency result in [7], in test [8], in [9] and in test [10] was “inactive” throughout.
Consider `CC(C)=O`, for which the Potency entry in [1], in [2], in test [3], in test [4], in test [5] and in test [6] was “inactive” throughout. The Potency result in test [7], in [8], in test [9] and in test [10] was “inactive” throughout.
For the molecule `Cc1ccccc1`, the Potency entry in test [1], in test [2], in test [3], in test [4], in [5] and in test [6] was “inactive” in each case. For the same molecule, the Potency entry in test [7], in test [9] and in test [10] was “inactive” each time.
Turning to `O=C(O)CCC(=O)C(=O)O`, the Potency result in test [1], in test [2], in test [3], in [4], in test [5] and in test [6] was “inactive” each time. Moreover, the Potency entry in [7], in test [8], in [9] and in [10] was “inactive” each time.
As for `CC1=C(/C=C/C(C)=C/C=C/C(C)=C/CO)C(C)(C)CCC1`, the Potency entry in [8], in [9] and in test [10] was “inactive” each time.
As to `CC(C)(C)NC(=O)[C@@H]1C[C@@H]2CCCC[C@@H]2CN1C[C@@H](O)[C@H](Cc1ccccc1)NC(=O)[C@H](CC(N)=O)NC(=O)c1ccc2ccccc2n1`, the Potency result in [8] was “inactive”.
With `CCCCC/C=C\C/C=C\CCCCCCCC(=O)O`, the Potency result in test [1], in test [2], in test [3], in test [4], in [5] and in test [6] was “inactive” throughout. Besides, the Potency result in test [7], in [8], in [9] and in test [10] was “inactive” each time.
`CCCCCCCC/C=C\CCCCCCCC(=O)O`: the Potency entry in test [1], in test [2], in [3], in test [4], in test [5] and in test [6] was “inactive” each time. Besides, the Potency entry in [7], in test [8], in [9] and in [10] was “inactive” each time.
Consider `O=CCCCC=O`, for which the Potency is 20 µM (active) in test [1]; 20 µM (active) in test [2]; 15.8 µM (active) in [3]; 20 µM (active) in [4]; 25.1 µM (active) in [5]; 15.8 µM (active) in [6]. The Potency was 25.1 µM (active) in test [7], 39.8 µM (active) in test [8], 31.6 µM (active) in [9] and 25.1 µM (active) in test [10].
On to `IC(I)I`, for which the Potency entry in test [1], in test [2], in test [3], in [4], in test [5] and in test [6] was “inactive” each time. Moreover, the Potency result in [7], in test [8], in [9] and in test [10] was “inactive” each time.
For the molecule `CC(O)CO` (stereo not drawn), the Potency result in test [1], in [2], in test [3], in [4], in test [5] and in test [6] was “inactive” in each case. For the same molecule, the Potency entry in test [7], in [8], in [9] and in test [10] was “inactive” each time.
Regarding `O=S(=O)(O)O`, the Potency entry in test [1], in [2], in test [3], in test [4], in test [5] and in [6] was “inactive” throughout. For the same molecule, the Potency result in test [7], in test [8], in test [9] and in test [10] was “inactive” throughout.
In the case of `CCOc1ccc2c(c1)C(C)=CC(C)(C)N2`, the Potency entry in test [1], in test [2], in [3], in test [4], in test [5] and in test [6] was “inactive” in each case. The Potency result in [7], in test [8], in test [9] and in [10] was “inactive” in each case.
